Experimental data published in PubChem BioAssay (NCATS).
Records with an inconclusive call do not appear. Where a call stands in place of a potency, no number is given. For some of these results: Potency and affinity values are given separately. Calls of active or inactive are those of the source.

How the values were obtained:
[1] = Ebola virus entry assay, blue channel fluorescence
[2] = Ebola virus entry reporter assay, green channel fluorescence
[3] = Ebola virus entry cell assay, ratio channel
[4] = qHTS assay to identify small molecule inhibitors of chordoma cells - UCH-1 (AID 1259355; active = well fitted curve in the direction sought with a large enough effect; an effect the other way counts as inactive or inconclusive; also: nearly all actives have a fitted effect of over 55% in size); conditions: UCH-1 chordoma viability, CellTiter-Glo, 48 h, combination; series mostly up to 46.1 µM
Outline: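 Luminescent ATP read-out (CellTiter-Glo, 30min at room temperature) measured viability of UCH-1 cells exposed for 48hr to test drugs at 15 concentrations, co-dosed with a five-agent combination of auranofin, camptothecin, doxorubicin, rubitecan and topotecan.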

[5] = qHTS assay to identify small molecule inhibitors of chordoma cells - UCH-2 (AID 1259356; active = well fitted curve in the direction sought with a large enough effect; an effect the other way counts as inactive or inconclusive); conditions: UCH-2 chordoma viability, CellTiter-Glo ATP luminescence, 48 h; series mostly up to 46.1 µM

| SMILES | outcome [1] | outcome [2] | outcome [3] | outcome [4] | outcome [5] |
| --- | --- | --- | --- | --- | --- |
| CCOC(=O)[C@H](CCc1ccccc1)N[C@H]1CCCN2CCC[C@@H](C(=O)O)N2C1=O | inactive | inactive | inactive |  |  |
| CO/N=C(\C(=O)N[C@@H]1C(=O)N2C(C(=O)O)=CCS[C@H]12)c1csc(N)n1 | inactive | inactive | inactive |  |  |
| Nc1nc(/C(=C/CC(=O)O)C(=O)N[C@@H]2C(=O)N3C(C(=O)O)=CCS[C@H]23)cs1 | inactive | inactive | inactive |  |  |
| CNC(C)[C@@H]1CC[C@@H](N)[C@@H](O[C@H]2[C@H](O)[C@@H](O[C@H]3OC[C@](C)(O)[C@H](NC)[C@H]3O)[C@H](N)C[C@@H]2N)O1 (stereo not given in full) | inactive | inactive | inactive |  |  |
| CCCCC(C)(O)C/C=C/[C@H]1[C@H](O)CC(=O)[C@@H]1CCCCCCC(=O)OC (stereo not given in full) | inactive | inactive | inactive |  |  |
| C[C@@H]1[C@H](O)[C@@H](C)/C=C/C=C\C=C\C=C\C=C\C=C\C=C\[C@H](O[C@@H]2O[C@H](C)[C@@H](O)[C@H](N)[C@@H]2O)C[C@@H]2O[C@](O)(C[C@@H](O)C[C@@H](O)[C@H](O)CC[C@@H](O)C[C@@H](O)CC(=O)O[C@H]1C)C[C@H](O)[C@H]2C(=O)O (stereo in doubt) | inactive | inactive | inactive |  |  |
| CCCc1nc(C(C)(C)O)c(C(=O)OCc2oc(=O)oc2C)n1Cc1ccc(-c2ccccc2-c2nn[nH]n2)cc1 | inactive | inactive | inactive |  |  |
| CC1(C)S[C@@H]2[C@H](NC(=O)[C@H](N)c3ccc(O)cc3)C(=O)N2[C@H]1C(=O)O | inactive | inactive | inactive |  |  |
| C[C@@H]1O[C@@H]1P(=O)(O)O | inactive | inactive | inactive |  |  |
| CC(=O)NCCCS(=O)(=O)O | inactive | inactive | inactive |  |  |
| NC(=O)[C@@H]1CCCN1C(=O)[C@H](Cc1cnc[nH]1)NC(=O)[C@@H]1CCC(=O)N1 | inactive |  | inactive |  |  |
| CN1C(=O)CC(=O)N(c2ccccc2)c2cc(Cl)ccc21 | inactive | inactive | inactive | inactive | inactive |
| O=P(O)(O)C(O)(Cn1ccnc1)P(=O)(O)O | inactive | inactive | inactive |  |  |
| CCCCCCCN(CC)CCCC(O)c1ccc(NS(C)(=O)=O)cc1 (stereo not given) | inactive | inactive | inactive |  |  |
| CCCCC[C@H](O)/C=C/[C@@H]1[C@H]2C/C(=C/CCCC(=O)O)O[C@H]2C[C@H]1O | inactive |  | inactive |  |  |
| CO[C@H]1C=CO[C@@]2(C)Oc3c(C)c(O)c4c(O)c(c5c(nc6cc(C)ccn65)c4c3C2=O)NC(=O)/C(C)=C\C=C[C@H](C)[C@H](O)[C@@H](C)[C@@H](O)[C@@H](C)[C@H](OC(C)=O)[C@@H]1C | inactive |  | inactive |  |  |
| O=C(O)c1cc(N=Nc2ccc(O)c(C(=O)O)c2)ccc1O | inactive |  | inactive |  |  |
| CO/N=C(\C(=O)N[C@@H]1C(=O)N2C(C(=O)O)=C(C[N+]3(C)CCCC3)CS[C@H]12)c1csc(N)n1 | inactive | inactive | inactive |  |  |
| O=C1Nc2ccc(Cl)cc2C(c2ccccc2Cl)=NC1O (stereo not given) | inactive | inactive | inactive | inactive | inactive |
| CCN1C(=O)NC(c2ccccc2)C1=O (stereo not given) | inactive |  | inactive |  |  |
| CC(C)[C@H](N)C(=O)OCC(CO)OCn1cnc2c(=O)[nH]c(N)nc21 (stereo not given in full) | inactive | inactive | inactive |  |  |
| CC[C@H]1OC(=O)[C@H](C)C(=O)[C@H](C)[C@@H](O[C@@H]2O[C@H](C)C[C@H](N(C)C)[C@H]2O)[C@](C)(OC)C[C@@H](C)C(=O)[C@H](C)[C@H]2N(CCCCn3cnc(-c4cccnc4)c3)C(=O)O[C@]12C | inactive |  | inactive |  |  |
| CC[C@H](C)C(=O)O[C@H]1C[C@H](O)C=C2C=C[C@H](C)[C@H](CC[C@@H](O)C[C@@H](O)CC(=O)O)[C@H]21 | inactive |  | inactive |  |  |
| CCC[C@@H]1C[C@@H](C(=O)N[C@@H]([C@H]2O[C@H](SC)[C@H](O)[C@@H](O)[C@H]2O)[C@H](C)Cl)N(C)C1 | inactive |  | inactive |  |  |
| CO/N=C(\C(=O)N[C@@H]1C(=O)N2C(C(=O)O)=C(COC(C)=O)CS[C@H]12)c1csc(N)n1 (stereo in doubt) | inactive |  | inactive |  |  |
